Experimental data as given in PMC8384837, “Expanding the binding specificity for RNA recognition by a PUF domain”.

Legend:
Experiment in all cases: yeast three-hybrid, YBZ-1, SC-Leu-His + 0.5 mM 3-AT, 4 days
Conditions in all cases: tags: N-Gal4 AD-HA kept; label: inside an RPR1-promoter hybrid RNA with tandem MS2 sites; ssRNA
[1] = target: PUM1 PUF domain R3-RVA (Homo sapiens, UniProt Q14671 828-1176, C935R;R936V;Q939A)
Outline: (§1)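 Pumilio-1 PUF domain libraries, randomized at the three base-contacting residues of each repeat, were co-expressed with matching RNA elements from a centromeric plasmid in strain YBZ-1, which carries a LexA–MS2 coat fusion and a HIS3 reporter. Transformants grew for four days on SC-Leu (input) or on SC-Leu-His + 0.5 mM 3-AT (selection), and the repeat regions were PCR-amplified and Illumina-sequenced. The interaction score is the log change in variant frequency from input to selection. That logarithm is base 2, with a pseudocount of 1 where a variant was absent.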

[2] = target: PUM1 PUF domain R7-KRL (Homo sapiens, UniProt Q14671 828-1176, S1079K;N1080R;E1083L)
Outline: as §1

[3] = target: T1, PUM1 PUF domain R6-DFE (Homo sapiens, UniProt Q14671 828-1176, N1043D;Y1044F;Q1047E)
T1 sequence: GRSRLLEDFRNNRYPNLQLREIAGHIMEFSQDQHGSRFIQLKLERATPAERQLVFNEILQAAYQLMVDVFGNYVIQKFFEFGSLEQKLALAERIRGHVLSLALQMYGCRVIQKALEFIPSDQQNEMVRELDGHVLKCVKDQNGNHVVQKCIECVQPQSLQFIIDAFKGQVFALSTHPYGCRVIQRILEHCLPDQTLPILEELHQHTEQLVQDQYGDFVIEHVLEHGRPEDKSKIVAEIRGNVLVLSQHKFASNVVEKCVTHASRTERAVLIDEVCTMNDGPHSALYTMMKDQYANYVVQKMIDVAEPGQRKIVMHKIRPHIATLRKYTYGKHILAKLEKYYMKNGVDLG
Outline: as §1

[4] = target: PUM1 PUF domain R3-VYW (Homo sapiens, UniProt Q14671 828-1176, C935V;R936Y;Q939W)
Outline: as §1

[5] = target: PUM1 PUF domain R5-FRM (Homo sapiens, UniProt Q14671 828-1176, C1007F;Q1011M)
Outline: as §1

[6] = target: PUM1 PUF domain R5-GMR (Homo sapiens, UniProt Q14671 828-1176, C1007G;R1008M;Q1011R)
Outline: as §1

[7] = target: PUM1 PUF domain R8-TYK (Homo sapiens, UniProt Q14671 828-1176, N1122T;Q1126K)
Outline: as §1

[8] = target: PUM1 PUF domain R4-GRN (Homo sapiens, UniProt Q14671 828-1176, N971G;H972R;Q975N)
Outline: as §1

[9] = target: PUM1 PUF domain R4-APF (Homo sapiens, UniProt Q14671 828-1176, N971A;H972P;Q975F)
Outline: as §1

[10] = target: PUM1 PUF domain R2-GWF (Homo sapiens, UniProt Q14671 828-1176, N899G;Y900W;Q903F)
Outline: as §1

PUM1 PUF domain R5-GMR, sequence (Q14671 828-1176 C1007G/R1008M/Q1011R): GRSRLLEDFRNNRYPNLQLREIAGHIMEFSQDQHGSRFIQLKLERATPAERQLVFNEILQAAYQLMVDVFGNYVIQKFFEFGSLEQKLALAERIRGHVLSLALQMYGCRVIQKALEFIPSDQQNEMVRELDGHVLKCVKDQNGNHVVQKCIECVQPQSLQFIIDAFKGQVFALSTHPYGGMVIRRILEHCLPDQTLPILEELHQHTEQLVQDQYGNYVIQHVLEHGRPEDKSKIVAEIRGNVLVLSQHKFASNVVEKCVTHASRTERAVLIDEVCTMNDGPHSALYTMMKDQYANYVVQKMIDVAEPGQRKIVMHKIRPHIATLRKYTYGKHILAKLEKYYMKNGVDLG
PUM1 PUF domain R8-TYK, sequence (Q14671 828-1176 N1122T/Q1126K): as the sequence (Q14671 828-1176 C1007G/R1008M/Q1011R) above, with G180C, M181R, R184Q, N295T, Q299K counted along it

Q: How did the binding signal [1] turn out when “GGCUAGAACUAGUGGAUCCCCCGGCGCCCGGCGGCUCGAGCCCGGGUAAGUGUAAGUAGUCUGCAUGCCGCCGGGCGCCAUGCCUGCAGGUCGACUCUAGAAAACAUG” was run?
A: Its binding signal is 0.81 log2 enrichment (interaction score).

Q: With “GGCUAGAACUAGUGGAUCCCCCGGCGCCCGGCGGCUCGAGCCCGGGUAAGUCUAAAUAGUCUGCAUGCCGCCGGGCGCCAUGCCUGCAGGUCGACUCUAGAAAACAUG” as the sequence, how does the binding signal [2] read?
A: The binding signal was 5.65 log2 enrichment (interaction score).

Q: With “GGCUAGAACUAGUGGAUCCCCCGGCGCCCGGCGGCUCGAGCCCGGGUAAGUGGAAAUAGUCUGCAUGCCGCCGGGCGCCAUGCCUGCAGGUCGACUCUAGAAAACAUG” as the sequence, how does the binding signal [3] read?
A: Its binding signal is 2.5 log2 enrichment (interaction score).

Q: What does the source list for “GGCUAGAACUAGUGGAUCCCCCGGCGCCCGGCGGCUCGAGCCCGGGUAAGUGUAAUUAGUCUGCAUGCCGCCGGGCGCCAUGCCUGCAGGUCGACUCUAGAAAACAUG”?
A: binding signal [1]: 2.31 log2 enrichment (interaction score); binding signal [4]: 4.86 log2 enrichment (interaction score)

Q: “GGCUAGAACUAGUGGAUCCCCCGGCGCCCGGCGGCUCGAGCCCGGGUAAGUGUCAAUAGUCUGCAUGCCGCCGGGCGCCAUGCCUGCAGGUCGACUCUAGAAAACAUG” was tested. Which binding signal [5] did it give?
A: The binding signal was 2.1 log2 enrichment (interaction score).

Q: And the binding signal [6]?
A: The binding signal was 3.28 log2 enrichment (interaction score).

Q: “GGCUAGAACUAGUGGAUCCCCCGGCGCCCGGCGGCUCGAGCCCGGGUAAGGGUAAAUAGUCUGCAUGCCGCCGGGCGCCAUGCCUGCAGGUCGACUCUAGAAAACAUG” was tested. Which binding signal [7] did it give?
A: The binding signal was 3.38 log2 enrichment (interaction score).

Q: For “GGCUAGAACUAGUGGAUCCCCCGGCGCCCGGCGGCUCGAGCCCGGGUAAGUUUAAAUAGUCUGCAUGCCGCCGGGCGCCAUGCCUGCAGGUCGACUCUAGAAAACAUG”, which binding signal [2] is on record?
A: The binding signal was 5.24 log2 enrichment (interaction score).

Q: Which results are given for “GGCUAGAACUAGUGGAUCCCCCGGCGCCCGGCGGCUCGAGCCCGGGUAAGUGUAAAUAGUCUGCAUGCCGCCGGGCGCCAUGCCUGCAGGUCGACUCUAGAAAACAUG”?
A: binding signal [8]: 2.76 log2 enrichment (interaction score); binding signal [9]: 3.52 log2 enrichment (interaction score); binding signal [4]: 6.32 log2 enrichment (interaction score); binding signal [5]: 3.16 log2 enrichment (interaction score); binding signal [6]: 0.88 log2 enrichment (interaction score); binding signal [7]: 2.62 log2 enrichment (interaction score)

Q: With “GGCUAGAACUAGUGGAUCCCCCGGCGCCCGGCGGCUCGAGCCCGGGUAAGUGUAAAAAGUCUGCAUGCCGCCGGGCGCCAUGCCUGCAGGUCGACUCUAGAAAACAUG” as the sequence, how does the binding signal [10] read?
A: Its binding signal is 3.4 log2 enrichment (interaction score).

Q: Which binding signal [7] does the source give for “GGCUAGAACUAGUGGAUCCCCCGGCGCCCGGCGGCUCGAGCCCGGGUAAGCGUAAAUAGUCUGCAUGCCGCCGGGCGCCAUGCCUGCAGGUCGACUCUAGAAAACAUG” here?
A: Its binding signal is 2.07 log2 enrichment (interaction score).

Q: Which binding signal [6] does the source give for “GGCUAGAACUAGUGGAUCCCCCGGCGCCCGGCGGCUCGAGCCCGGGUAAGUGUUAAUAGUCUGCAUGCCGCCGGGCGCCAUGCCUGCAGGUCGACUCUAGAAAACAUG” here?
A: The binding signal was 1.23 log2 enrichment (interaction score).
